Out of some 400,000 compounds screened, about 2,100 (0.53%) were called active. Inconclusive results (about 14%) are left out. The sample holds actives, similar compounds and a random draw of the others, so the mix is not that of the screen. How the calls were made is not given here.

Chain of Ataxin-2 (Homo sapiens) (Q99700 whole entry): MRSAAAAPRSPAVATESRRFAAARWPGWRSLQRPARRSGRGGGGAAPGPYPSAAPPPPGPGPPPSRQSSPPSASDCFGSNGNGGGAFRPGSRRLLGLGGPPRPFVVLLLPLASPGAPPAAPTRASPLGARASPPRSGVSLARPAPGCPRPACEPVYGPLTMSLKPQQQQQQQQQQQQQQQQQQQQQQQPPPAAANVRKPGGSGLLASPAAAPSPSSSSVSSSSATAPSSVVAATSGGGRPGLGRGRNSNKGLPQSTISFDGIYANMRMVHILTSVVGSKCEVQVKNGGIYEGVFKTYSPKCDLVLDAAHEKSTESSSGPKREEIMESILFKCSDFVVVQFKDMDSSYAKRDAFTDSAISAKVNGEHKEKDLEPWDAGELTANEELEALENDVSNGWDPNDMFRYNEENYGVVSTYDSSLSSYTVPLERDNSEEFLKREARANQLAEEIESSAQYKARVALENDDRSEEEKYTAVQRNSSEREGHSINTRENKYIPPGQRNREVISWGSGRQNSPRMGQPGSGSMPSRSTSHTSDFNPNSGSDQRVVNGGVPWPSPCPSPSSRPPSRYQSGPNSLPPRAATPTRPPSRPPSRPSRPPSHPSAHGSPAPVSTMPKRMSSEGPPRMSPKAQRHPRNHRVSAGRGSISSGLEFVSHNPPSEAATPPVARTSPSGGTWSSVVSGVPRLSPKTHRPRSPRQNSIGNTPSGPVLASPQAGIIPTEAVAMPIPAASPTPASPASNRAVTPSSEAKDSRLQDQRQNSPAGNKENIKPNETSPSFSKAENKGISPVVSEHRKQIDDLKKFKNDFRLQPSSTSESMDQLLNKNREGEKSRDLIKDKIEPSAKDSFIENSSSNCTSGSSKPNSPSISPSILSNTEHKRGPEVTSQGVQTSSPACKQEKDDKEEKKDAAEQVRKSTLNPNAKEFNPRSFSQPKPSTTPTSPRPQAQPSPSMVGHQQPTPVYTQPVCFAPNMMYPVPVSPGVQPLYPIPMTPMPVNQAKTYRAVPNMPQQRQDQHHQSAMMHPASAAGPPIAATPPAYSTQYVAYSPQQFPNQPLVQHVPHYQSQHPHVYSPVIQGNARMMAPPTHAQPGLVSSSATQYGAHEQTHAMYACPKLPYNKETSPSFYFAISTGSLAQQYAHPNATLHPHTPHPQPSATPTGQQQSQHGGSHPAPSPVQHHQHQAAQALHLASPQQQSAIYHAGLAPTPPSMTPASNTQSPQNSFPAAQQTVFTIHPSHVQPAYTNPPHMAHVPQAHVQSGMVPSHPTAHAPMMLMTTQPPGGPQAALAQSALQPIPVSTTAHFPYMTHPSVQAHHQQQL

The assay addresses Ataxin-2 (Homo sapiens) (UniProt Q99700). In words: qHTS for Inhibitors of ATXN expression. In kind it is functional. (In general: In qHTS, concentration-response curves come from the screen itself.)
Consider `CSc1nnc(N2C(=O)C(O)=C(C(=O)c3ccco3)C2c2ccc(F)cc2)s1` (configuration not stated), for which the Potency entry is “inactive”. For `COc1ccc2nc(N3CCC(O)CC3)c(C#N)cc2c1` the value was “inactive”; for `Cc1ccc(Cn2c(C(CO)Nc3nc(-c4ccc(F)cc4)cs3)nc3ccccc32)cc1` (configuration not stated), 25.1 µM (active); for `COc1ccc(CCN2C(=O)COc3ccccc3C2C(=O)Nc2ccc3c(c2)OCCO3)cc1OC` (configuration not stated), 25.1 µM (active).

With `CCCSc1ccc(-c2nn(-c3ccccc3)cc2/C=C(/C#N)C(=O)NCCCOC)cc1`, the Potency result was “inactive”. For `N=C(Cc1ccc(Cl)cc1)NOC(=O)c1cccc2ccccc12` the value was 39.8 µM (active); for `O=C(O)c1cc(Cl)c(Cl)cc1C(=O)N(Cc1ccccc1)Cc1ccccc1`, “inactive”; for `C=CCc1c(O)c(CC)cc2c(C)cc(=O)oc12`, “inactive”. `Cc1nc(N/N=C/c2cccc([N+](=O)[O-])c2)cc(N2CCCCC2)n1`: the Potency entry is “inactive”. The result for `CNC(=O)c1ccc(-c2sc3nc(N4CCOCC4)c4c(c3c2N)CC(C)(C)OC4)o1` reads “inactive”; that for `CCCOc1ccc(CCC(=O)N/N=C/c2ccco2)cc1`, “inactive”; that for `Cc1ccccc1NC(=O)Nc1nnc(Cc2ccc([N+](=O)[O-])cc2)s1`, 11.2 µM (active). For `COCCn1c(N)c(C(=O)NCC2CCCO2)c2nc3ccccc3nc21` (configuration not stated) the value was “inactive”.

For `COc1ccc(CN(C(=O)c2snc(C(N)=O)c2N)C(C)C(=O)NCc2ccc(F)cc2)cc1` (configuration not stated), the Potency result was “inactive”. For `Fc1ccc2[nH]c3c(N4CCN(Cc5ccc6c(c5)OCO6)CC4)ncnc3c2c1` the value was 39.8 µM (active); for `Cc1ccc(CSc2nc(-c3ccccc3C)nc3c2Cc2c(CO)cnc(C)c2O3)cc1`, 28.2 µM (active).

Consider `O=S(=O)([N-]c1nc2ccccc2nc1-[n+]1ccn(Cc2ccccc2)c1)c1ccc(Br)cc1`, for which the Potency entry is “inactive”.

Consider `CN1Cc2c(N3CCOCC3)nc3sc(C(=O)c4ccc(Br)cc4)c(N)c3c2CC1(C)C`, for which the Potency result was “inactive”. The result for `Brc1ccc(OCc2nnnn2-c2ccccc2)cc1` reads “inactive”; that for `CCCCOc1ccc(Br)cc1/C(C)=N/NC1=NCCN1`, 22.4 µM (active); that for `COc1cccc(Nc2nc(C(N)Cc3ccc(C(F)(F)F)cc3)cs2)n1` (configuration not stated), 31.6 µM (active). For `Cc1nn(C(C)C(=O)NCC2CCCO2)c(C)c1[N+](=O)[O-]` (configuration not stated) the value was “inactive”.

On to `COc1ccc(C(=O)N/N=C/c2sc3ccccc3c2O)cc1`, for which the Potency result was “inactive”. The result for `CC(=O)N1CCSc2ccc(S(=O)(=O)N3CCC(C)CC3)cc21` reads “inactive”; that for `Cc1cccc(NC(=O)CN(C)C(=O)Cc2ccc(-c3ccccc3)cc2)c1C`, “inactive”; that for `COC(=O)CN1C(=O)N/C(=C/c2cc(Cl)c(OC)c(OC)c2)C1=O`, “inactive”. The result for `CCCCN(CCCNC(=O)c1cc(Nc2ccc(OC)c(OC)c2)nc2ccccc12)Cc1ccccc1` reads 22.4 µM (active). As for `Cc1ccc(Sc2ncccc2C(=O)N(C)Cc2cccs2)c(C)c1`, the Potency result is “inactive”. For `COc1ccc(-c2nc(CSCC(=O)N3CCN(c4ccccc4F)CC3)c(C)o2)cc1` the value was 31.6 µM (active); for `COc1ccc(NC(=O)CCC(=O)NCc2ccco2)c([N+](=O)[O-])c1`, “inactive”.

In the case of `Cc1ccc(NC2=C(Cl)C(=O)c3ccccc3C2=O)cc1`, the Potency is 28.2 µM (active). The result for `CCC/C=C/c1ccc(CN2C(CC(C)C)C(=O)N(Cc3cn(CCC4OCCO4)nn3)CCS2(=O)=O)cc1` (configuration not stated) reads 35.5 µM (active).

The record behind these values is ChEMBL document CHEMBL1201862, “PubChem BioAssay data set” (2004).
